From PubChem
RE007 growth inh: less growth of the S. pombe RE007 Vpr strain; 360,000 tested, 0.21% active; Potency, µM (titrated, usually from 92.2 µM), most hits filed as inhibitors; S. pombe RE007 Vpr strain, BacTiter-Glo ATP luminescence, 24 h; AID 651644; active = well fitted falling curve with a large enough effect; inconclusive = small, poorly fitted or top-dose-only effect; inactive = no such curve, though single readings can be large or run the other way; note: nearly all actives have a fitted effect of over 50% in size
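Fission yeast strain RE007, carrying one chromosomally integrated HIV-1 vpr copy, was seeded at OD 0.01 in PMG+AL medium with 23 nL pinned compound. After 24 h at 30 °C and 99% humidity, viability was read by BacTiter-Glo luminescence.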
Shiga inhibitor: inhibitors of Shiga toxin in Vero cells; inhibition, % at 38.7 µM; 290,000 tested, 9.2% active; Vero cells, Shiga toxin protein synthesis inhibition reporter; in the data active = inhibition mostly above about 28%, no sharp cut-off; inactive = mostly below about 43%
Giardia FBPA inh: Giardia lamblia aldolase inhibition. 290,000 tested, 0.71% active. Potency, µM (top dose mostly 59.6 µM), actives largely listed as inhibitors. A8B2U2. AID 2451. purified Giardia FBPA; note: nearly all actives have a fitted effect of over 55% in size
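40 nM FBPA preincubated 10 min at RT with compound (up to 57.5 uM final), then substrate plus GAPDH/TPI/NAD/arsenate coupling and diaphorase/resazurin added. Fluorescence read after 20 min at RT, 525/598 nm.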
Tb PYK inh: T. brucei pyruvate kinase inhibition; AID 624173; 410,000 tested, 0.12% active; TbPYK enzyme, Kinase-Glo Plus ATP luminescence, 45 min; Q57TT1; Potency, µM (top dose mostly 76.8 µM), actives largely listed as inhibitors; note: nearly all actives have a fitted effect of over 50% in size
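Glycolytic pyruvate kinase of T. brucei was incubated with substrate, test compound and 130 uM ADP for 45 minutes at room temperature. Luminescent Kinase-Glo Plus signal was measured after 10 minutes.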
Cycloheximide cs: counter-screen hit for Shiga toxin inhibitors, cycloheximide; 300,000 tested, 12% active; max response, %; cell reporter, cycloheximide protein synthesis inhibition counterscreen; AID 2314; in the data active = max response mostly above about 13%, no sharp cut-off; inactive = mostly below about 14%; note: read at 38.3 µM for the half of the compounds with a filed dose
LmPK inhibitor: blocks Leishmania mexicana pyruvate kinase activity; Q27686; purified LmPK, Kinase-Glo ATP luminescence, 1 h; Potency, µM (doses to about 57.5 µM), most hits filed as inhibitors; 290,000 tested, 0.37% active
Target sequence (Q27686 whole entry, looked up): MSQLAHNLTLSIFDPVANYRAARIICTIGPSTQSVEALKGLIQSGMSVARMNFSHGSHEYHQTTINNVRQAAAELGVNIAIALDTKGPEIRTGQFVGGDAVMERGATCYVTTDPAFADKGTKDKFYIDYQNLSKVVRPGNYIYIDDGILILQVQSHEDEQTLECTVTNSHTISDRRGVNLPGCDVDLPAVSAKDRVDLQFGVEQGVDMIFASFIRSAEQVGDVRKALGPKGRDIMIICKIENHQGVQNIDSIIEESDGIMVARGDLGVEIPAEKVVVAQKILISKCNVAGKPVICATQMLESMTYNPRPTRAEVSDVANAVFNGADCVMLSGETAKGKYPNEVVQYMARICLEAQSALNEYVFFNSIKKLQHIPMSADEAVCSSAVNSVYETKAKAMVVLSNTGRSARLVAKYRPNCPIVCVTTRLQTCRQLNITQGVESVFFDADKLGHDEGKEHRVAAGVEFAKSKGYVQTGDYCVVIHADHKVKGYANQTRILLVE
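Kinase-Glo luminescence read after 1 h RT reaction of 0.1 nM LmPK with 0.5 mM PEP and 0.1 mM ADP. Activity scaled between uninhibited and enzyme-free controls.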
Each line names hits and unclear results; the compound was inactive in the other large screens. The full list was thinned out, with hits kept by preference. Unless noted, calls come from the whole dose curve; as a rule, active = well fitted curve in the direction sought with a large enough effect; inconclusive = small, poorly fitted or top-dose-only effect, or another doubt; inactive = no such curve, though single readings can be large; an effect the other way counts as inactive or inconclusive.

CC(=O)c1ccc(NC(=O)Nc2cccc3ccccc23)cc1	Cycloheximide cs 27 (no result: Giardia FBPA inh)
Cc1ccnc(Nc2nc(-c3c(C)nc4sccn34)cs2)c1	Giardia FBPA inh inconclusive, Cycloheximide cs 32 (no result: Tb PYK inh)
CCC(Sc1nc2ccncc2[nH]1)C(=O)Nc1cc(C)ccc1C (stereo unspecified)	none (no result: RE007 growth inh, Shiga inhibitor, Giardia FBPA inh, Cycloheximide cs, LmPK inhibitor)
O=C(CNc1ccc2ccccc2c1)N/N=C/c1ccccn1	Giardia FBPA inh inconclusive
CSCC[C@H](NC(=O)[C@H](CO)NC(=O)[C@H](Cc1ccc(O)cc1)NC(=O)[C@@H](N)CO)C(=O)N[C@@H](CCC(=O)O)C(=O)N[C@@H](Cc1cnc[nH]1)C(=O)N[C@@H](Cc1ccccc1)C(=O)N[C@@H](CCCNC(=N)N)C(=O)N[C@@H](Cc1c[nH]c2ccccc12)C(=O)NCC(=O)N[C@@H](CCCCN)C(=O)N1CCC[C@H]1C(=O)N[C@H](C(=O)NCC(=O)N[C@@H](CCCCN)C(=O)N[C@@H](CCCCN)C(=O)N[C@@H](CCCNC(=N)N)C(=O)N[C@@H](CCCNC(=N)N)C(=O)N1CCC[C@H]1C(=O)N[C@H](C(=O)N[C@@H](CCCCN)C(=O)N[C@H](C(=O)N[C@@H](Cc1ccc(O)cc1)C(=O)N1CCC[C@H]1C(=O)N[C@@H](CC(N)=O)C(=O)NCC(=O)N[C@@H](C)C(=O)N[C@@H](CCC(=O)O)C(=O)N[C@@H](CC(=O)O)C(=O)N[C@@H](CCC(=O)O)C(=O)N[C@@H](CO)C(=O)N[C@@H](C)C(=O)N[C@@H](CCC(=O)O)C(=O)N[C@@H](C)C(=O)N[C@@H](Cc1ccccc1)C(=O)N1CCC[C@H]1C(=O)N[C@@H](CC(C)C)C(=O)N[C@@H](CCC(=O)O)C(=O)N[C@@H](Cc1ccccc1)C(=O)O)C(C)C)C(C)C)C(C)C	none (no result: RE007 growth inh, Tb PYK inh, LmPK inhibitor)
COc1ccc(C(=S)N2CCC(C(N)=O)CC2)cc1Br	Giardia FBPA inh inconclusive
O=C(Nc1cccs1)Nc1cc(C(F)(F)F)ccc1Cl	none (no result: RE007 growth inh, Shiga inhibitor, Giardia FBPA inh, Cycloheximide cs, LmPK inhibitor)
O=C(Nc1cccc(S(=O)(=O)N2CCCC2)c1)c1ccco1	none (no result: Shiga inhibitor, Giardia FBPA inh, Cycloheximide cs, LmPK inhibitor)
COc1cccc(CCNC(=O)c2ccc(C#N)cc2)c1	Shiga inhibitor 38, Cycloheximide cs 21
CCOC(=O)C1(CCc2ccccc2)CCN(C(=O)C2=C(C)OCCO2)CC1	Shiga inhibitor 42, Cycloheximide cs 22
COc1ccc(/C=C2\SC(=S)N(C(C)C(=O)NC3C=CS(=O)(=O)C3)C2=O)cc1 (stereo unspecified)	Shiga inhibitor 31, Cycloheximide cs 23
CC(C)CCn1c(O)c(N=NC(=O)c2ccco2)c2ccccc21	Shiga inhibitor 24
COCCNC(=O)/C(C#N)=C/c1ccc(C(=O)O)cc1	none
COc1ccc2oc(=O)c(-c3csc(Nc4cccc(O)c4)n3)cc2c1	Shiga inhibitor 58, Cycloheximide cs 48
O=C(Nc1cccc(F)c1)Nc1ccc(Cl)cn1	Shiga inhibitor 38, Cycloheximide cs 24
O=C(CN1CCCCCC1)N/N=C/c1ccc2ccccc2c1	Shiga inhibitor 74, Giardia FBPA inh inconclusive, Cycloheximide cs 43
Cc1ccc(-c2cc3nccc(-c4cc([N+](=O)[O-])ccc4O)n3n2)cc1	none (no result: RE007 growth inh, Shiga inhibitor, Giardia FBPA inh, Cycloheximide cs, LmPK inhibitor)
Cc1ccc2c(C)c(C(=O)N3CCN(C4CCS(=O)(=O)C4)CC3)oc2c1C (stereo unspecified)	Cycloheximide cs 18 (no result: Giardia FBPA inh)
COc1ccccc1-c1cc(NCc2cnc(C)cn2)ncn1	none (no result: RE007 growth inh, Shiga inhibitor, Tb PYK inh, Cycloheximide cs, LmPK inhibitor)
N#Cc1c(-c2ccccc2)cc(-c2ccc3c(c2)OCO3)[nH]c1=O	none (no result: Shiga inhibitor, Giardia FBPA inh, Cycloheximide cs, LmPK inhibitor)
Cc1ccnc(NC(=O)Nc2cccc(F)c2)c1	Shiga inhibitor 73, Cycloheximide cs 41, LmPK inhibitor inconclusive (no result: Tb PYK inh)
O=C(CN1C(=O)CSc2ccc(S(=O)(=O)N3CCCCC3)cc21)NCc1ccccc1	none (no result: Giardia FBPA inh)
COc1ccc(/C=C/c2nc3ccccc3n2C)cc1	RE007 growth inh 32µM, Giardia FBPA inh inconclusive, Tb PYK inh inconclusive, LmPK inhibitor 18µM
C/C(=N\NC(=O)Cc1ccccc1)c1cccs1	none
Cc1cc(/C=C2\SC(N)=NC2=O)c(C)n1-c1ccc(F)cc1	Cycloheximide cs 20
Clc1cccc2sc(N3CCOCC3)nc12	none (no result: Shiga inhibitor, Giardia FBPA inh, Cycloheximide cs, LmPK inhibitor)
Cc1cc(/C=C2\SC(=S)N(C)C2=O)c(C)n1-c1ccc(O)cc1	Shiga inhibitor 70, Cycloheximide cs 52
Cc1cccc(N2CCN(C(=S)c3ccc(-c4ccccc4[N+](=O)[O-])o3)CC2)c1	none
CCN(CC)c1ccc(/C=N/NC(=O)c2cccc(S(=O)(=O)N3CCOCC3)c2)c(O)c1	none
COc1ccc(N(CCC#N)C(=O)/C(C#N)=C\c2cccs2)cc1	Cycloheximide cs 20
CCN(c1ccc(OC)cc1)S(=O)(=O)c1ccc2[nH]c(=O)ccc2c1	none (no result: RE007 growth inh, Shiga inhibitor, Giardia FBPA inh, Cycloheximide cs, LmPK inhibitor)
Cc1ccc(S(=O)(=O)N2CCN(C(=O)c3ccc(-n4cncn4)c([N+](=O)[O-])c3)CC2)c(C)c1	none (no result: Shiga inhibitor, Giardia FBPA inh, Cycloheximide cs, LmPK inhibitor)
Cn1nc(-c2ccccc2)cc1NS(=O)(=O)c1ccc(C#N)cc1	none
Cc1nc2ccccc2c(=O)n1NC(=O)c1ccc(Cl)c(Cl)c1	none
